Data: article PMC11006913
Positions count from the first letter of the chain named.

Tests used:
Experiment in all cases: PBM; 200 nM protein, PBS
Conditions in all cases: dsDNA, one strand shown
SIX6 [1] = molecular target: T1, SIX6 (Homo sapiens, UniProt O95475 114-200, L167I)
T1 sequence: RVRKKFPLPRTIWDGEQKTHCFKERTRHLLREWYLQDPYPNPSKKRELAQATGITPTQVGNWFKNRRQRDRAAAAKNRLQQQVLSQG

SIX6 [2] = molecular target: T2, SIX6 (Homo sapiens, UniProt O95475 114-200, L143V)
T2 sequence: T1 sequence with L30V, I54L

SIX6 [3] = molecular target: T3, SIX6 (Homo sapiens, UniProt O95475 114-200, H141N)
T3 sequence: T1 sequence with H28N, I54L

SIX6 [4] = molecular target: T4, SIX6 (Homo sapiens, UniProt O95475 114-200, T165P)
T4 sequence: T1 sequence with T52P, I54L

SIX6 [5] = molecular target: T5, SIX6 (Homo sapiens, UniProt O95475 114-200, L167M)
T5 sequence: T1 sequence with I54M

SIX6 [6] = molecular target: T6, SIX6 (Homo sapiens, UniProt O95475 114-200, L143M)
T6 sequence: T1 sequence with L30M, I54L

SIX6 [7] = molecular target: T7, SIX6 (Homo sapiens, UniProt O95475 114-200, L143I)
T7 sequence: T1 sequence with L30I, I54L

SIX6 [8] = molecular target: T8, SIX6 (Homo sapiens, UniProt O95475 114-200, T165G)
T8 sequence: T1 sequence with T52G, I54L

SIX6 [9] = molecular target: T9, SIX6 (Homo sapiens, UniProt O95475 114-200, T139Q)
T9 sequence: T1 sequence with T26Q, I54L

SIX6 [10] = molecular target: T10, SIX6 (Homo sapiens, UniProt O95475 114-200, T165A)
T10 sequence: T1 sequence with T52A, I54L

SIX6 [11] = molecular target: T11, SIX6 (Homo sapiens, UniProt O95475 114-200, L167V)
T11 sequence: T1 sequence with I54V

SIX6 [12] = molecular target: T12, SIX6 (Homo sapiens, UniProt O95475 114-200)
T12 sequence: T1 sequence with I54L

SIX6 [13] = molecular target: T13, SIX6 (Homo sapiens, UniProt O95475 114-200, T165I)
T13 sequence: T1 sequence with T52I, I54L

| Sequence | binding signal (SIX6 [1]) | binding signal (SIX6 [2]) | binding signal (SIX6 [3]) | binding signal (SIX6 [4]) | binding signal (SIX6 [5]) | binding signal (SIX6 [6]) | binding signal (SIX6 [7]) | binding signal (SIX6 [8]) | binding signal (SIX6 [9]) | binding signal (SIX6 [10]) | binding signal (SIX6 [11]) | binding signal (SIX6 [12]) | binding signal (SIX6 [13]) |
| --- | --- | --- | --- | --- | --- | --- | --- | --- | --- | --- | --- | --- | --- |
| CCCTCTGC | 8.98 upbm affinity estimate (log intensity, higher = more binding, comparable within an allelic series) | 8.83 upbm affinity estimate (log intensity, higher = more binding, comparable within an allelic series) | 9.02 upbm affinity estimate (log intensity, higher = more binding, comparable within an allelic series) | 8.85 upbm affinity estimate (log intensity, higher = more binding, comparable within an allelic series) | 8.95 upbm affinity estimate (log intensity, higher = more binding, comparable within an allelic series) | 9.06 upbm affinity estimate (log intensity, higher = more binding, comparable within an allelic series) | 8.9 upbm affinity estimate (log intensity, higher = more binding, comparable within an allelic series) | 9.1 upbm affinity estimate (log intensity, higher = more binding, comparable within an allelic series) | 9.06 upbm affinity estimate (log intensity, higher = more binding, comparable within an allelic series) | 9.06 upbm affinity estimate (log intensity, higher = more binding, comparable within an allelic series) | 8.95 upbm affinity estimate (log intensity, higher = more binding, comparable within an allelic series) | 9.05 upbm affinity estimate (log intensity, higher = more binding, comparable within an allelic series) | 8.97 upbm affinity estimate (log intensity, higher = more binding, comparable within an allelic series) |
| CGGCCCAA | 9.05 upbm affinity estimate (log intensity, higher = more binding, comparable within an allelic series) | 8.91 upbm affinity estimate (log intensity, higher = more binding, comparable within an allelic series) | 9.04 upbm affinity estimate (log intensity, higher = more binding, comparable within an allelic series) | 8.99 upbm affinity estimate (log intensity, higher = more binding, comparable within an allelic series) | 9.02 upbm affinity estimate (log intensity, higher = more binding, comparable within an allelic series) | 8.96 upbm affinity estimate (log intensity, higher = more binding, comparable within an allelic series) | 8.94 upbm affinity estimate (log intensity, higher = more binding, comparable within an allelic series) | 9.03 upbm affinity estimate (log intensity, higher = more binding, comparable within an allelic series) | 9.14 upbm affinity estimate (log intensity, higher = more binding, comparable within an allelic series) | 8.99 upbm affinity estimate (log intensity, higher = more binding, comparable within an allelic series) | 8.99 upbm affinity estimate (log intensity, higher = more binding, comparable within an allelic series) | 8.99 upbm affinity estimate (log intensity, higher = more binding, comparable within an allelic series) | 9.03 upbm affinity estimate (log intensity, higher = more binding, comparable within an allelic series) |
| CCGCAGCG | 8.92 upbm affinity estimate (log intensity, higher = more binding, comparable within an allelic series) | 8.95 upbm affinity estimate (log intensity, higher = more binding, comparable within an allelic series) | 8.92 upbm affinity estimate (log intensity, higher = more binding, comparable within an allelic series) | 9.03 upbm affinity estimate (log intensity, higher = more binding, comparable within an allelic series) | 8.98 upbm affinity estimate (log intensity, higher = more binding, comparable within an allelic series) | 8.95 upbm affinity estimate (log intensity, higher = more binding, comparable within an allelic series) | 8.96 upbm affinity estimate (log intensity, higher = more binding, comparable within an allelic series) | 8.86 upbm affinity estimate (log intensity, higher = more binding, comparable within an allelic series) | 8.88 upbm affinity estimate (log intensity, higher = more binding, comparable within an allelic series) | 8.92 upbm affinity estimate (log intensity, higher = more binding, comparable within an allelic series) | 8.99 upbm affinity estimate (log intensity, higher = more binding, comparable within an allelic series) | 8.96 upbm affinity estimate (log intensity, higher = more binding, comparable within an allelic series) | 8.92 upbm affinity estimate (log intensity, higher = more binding, comparable within an allelic series) |
| AGCGGGCC | 9.04 upbm affinity estimate (log intensity, higher = more binding, comparable within an allelic series) | 8.92 upbm affinity estimate (log intensity, higher = more binding, comparable within an allelic series) | 8.88 upbm affinity estimate (log intensity, higher = more binding, comparable within an allelic series) | 8.96 upbm affinity estimate (log intensity, higher = more binding, comparable within an allelic series) | 8.96 upbm affinity estimate (log intensity, higher = more binding, comparable within an allelic series) | 8.83 upbm affinity estimate (log intensity, higher = more binding, comparable within an allelic series) | 8.88 upbm affinity estimate (log intensity, higher = more binding, comparable within an allelic series) | 8.84 upbm affinity estimate (log intensity, higher = more binding, comparable within an allelic series) | 9.03 upbm affinity estimate (log intensity, higher = more binding, comparable within an allelic series) | 8.98 upbm affinity estimate (log intensity, higher = more binding, comparable within an allelic series) | 8.99 upbm affinity estimate (log intensity, higher = more binding, comparable within an allelic series) | 8.89 upbm affinity estimate (log intensity, higher = more binding, comparable within an allelic series) | 8.98 upbm affinity estimate (log intensity, higher = more binding, comparable within an allelic series) |
| CGTGATAC | 11.2 upbm affinity estimate (log intensity, higher = more binding, comparable within an allelic series) | 10.3 upbm affinity estimate (log intensity, higher = more binding, comparable within an allelic series) | 11.3 upbm affinity estimate (log intensity, higher = more binding, comparable within an allelic series) | 9.72 upbm affinity estimate (log intensity, higher = more binding, comparable within an allelic series) | 10.6 upbm affinity estimate (log intensity, higher = more binding, comparable within an allelic series) | 11.1 upbm affinity estimate (log intensity, higher = more binding, comparable within an allelic series) | 10.4 upbm affinity estimate (log intensity, higher = more binding, comparable within an allelic series) | 11.3 upbm affinity estimate (log intensity, higher = more binding, comparable within an allelic series) | 11.3 upbm affinity estimate (log intensity, higher = more binding, comparable within an allelic series) | 11.2 upbm affinity estimate (log intensity, higher = more binding, comparable within an allelic series) | 10.9 upbm affinity estimate (log intensity, higher = more binding, comparable within an allelic series) | 11 upbm affinity estimate (log intensity, higher = more binding, comparable within an allelic series) | 11 upbm affinity estimate (log intensity, higher = more binding, comparable within an allelic series) |
| AGCGGCGC | 8.85 upbm affinity estimate (log intensity, higher = more binding, comparable within an allelic series) | 8.89 upbm affinity estimate (log intensity, higher = more binding, comparable within an allelic series) | 8.85 upbm affinity estimate (log intensity, higher = more binding, comparable within an allelic series) | 8.89 upbm affinity estimate (log intensity, higher = more binding, comparable within an allelic series) | 8.88 upbm affinity estimate (log intensity, higher = more binding, comparable within an allelic series) | 8.98 upbm affinity estimate (log intensity, higher = more binding, comparable within an allelic series) | 8.84 upbm affinity estimate (log intensity, higher = more binding, comparable within an allelic series) | 8.81 upbm affinity estimate (log intensity, higher = more binding, comparable within an allelic series) | 8.91 upbm affinity estimate (log intensity, higher = more binding, comparable within an allelic series) | 8.86 upbm affinity estimate (log intensity, higher = more binding, comparable within an allelic series) | 8.82 upbm affinity estimate (log intensity, higher = more binding, comparable within an allelic series) | 8.72 upbm affinity estimate (log intensity, higher = more binding, comparable within an allelic series) | 8.83 upbm affinity estimate (log intensity, higher = more binding, comparable within an allelic series) |
